Results as given in PubChem BioAssay AID434970 (Sanford-Burnham Center for Chemical Genomics, 2010).
Among all 11,000 compounds or so, about 310 (2.8%) were called active. Rule as the data show it: active = activity change below about -85%; inactive = the rest. Shown is part of a subset that was picked to be rich in actives.

test system: intestinal alkaline phosphatase [Mus musculus]; experiment: mouse intestinal phosphatase enzyme activation – biochemical, luminescence, single concentration, confirmation (AID 434970); conditions: purified mouse IAP, CDP-Star luminescence, 30 min, at 10 µM; activation factor: measured here: IAP activation factor, stronger effect = higher value; activity change, negative = activation: stronger effect = lower value

Compound	activation factor	activity change, negative = activation
CN(c1ccccc1C(=O)NCc1ccccn1)S(C)(=O)=O	1.03	-3.4% (inactive)
C[C@@H]1CN([C@@H](C)CO)C(=O)Cc2cc(NC(=O)Nc3cccc4ccccc34)ccc2O[C@@H]1CN(C)S(C)(=O)=O	1.46	-46.2% (inactive)
COc1ccc(Cl)cc1NC(=S)NCCC(c1ccccc1)c1ccccc1	2.07	-107% (active)
COc1ccccc1C(=O)Nc1ccc(CN2CCCCC2)cc1	0.94	6% (inactive)
COc1cccc(NC(=O)NCCCSC2CCCCC2)c1	1.68	-67.6% (inactive)
FC(F)Sc1ccc(NC(=S)NC(c2ccccc2)c2ccccc2)cc1	3.77	-277% (active)
COc1ccc2[nH]c3c(c2c1)CCN1C(=O)C(CC(=O)NCCCN(C)C)C[C@H](C(=O)N(C(C)C)C(C)C)[C@@]31C (stereo partly specified)	1.14	-13.9% (inactive)
Cc1cc(C)cc(NC(=O)Nc2ccccc2N2CCCCC2)c1	2.12	-112% (active)
COc1cc(C2Nc3cc(Cl)c(S(N)(=O)=O)cc3S(=O)(=O)N2)ccc1OCc1ccccc1 (stereo unspecified)	0.84	16% (inactive)
CCOC(=O)N1CCN(C(=O)Cn2c(C)cc3ccccc3c2=O)CC1	1.12	-11.8% (inactive)
CC1CCCCC1NC(=S)Nc1ccc(SC(F)F)cc1 (stereo unspecified)	1.52	-51.8% (inactive)
C#CCOCCOCCOCCNc1nc(N2CCOCC2)nc(N2CCN(C(=O)CCCCCCCCCCNC(=O)[C@H]([C@@H](C)CC)n3cc(CCCCN=C(N)N)nn3)CC2)n1	2.37	-137% (active)
O=C(CCN1C(=O)c2ccccc2C1=O)NC(=S)Nc1cccc(Cl)c1	0.956	4.4% (inactive)
CCn1nc(C(=O)Nc2cccc(C(F)(F)F)c2)c(Cl)c1Cl	0.952	4.85% (inactive)
Cc1ccc(NC(=O)N/C=C/c2ccc(Cl)cc2)cc1	1.09	-9.1% (inactive)
Cc1ccc2c(Cl)c(C(=O)Nc3cc(C)on3)sc2c1	0.873	12.6% (inactive)
COc1cc(NC(=O)CCN2CCN(Cc3ccccc3)CC2)cc(OC)c1	0.978	2.15% (inactive)
O=C(Nc1ccc(F)cc1F)Nc1csc2ccccc12	1.77	-77.3% (inactive)
CCOC(=O)c1c(C)[nH]c(C(=O)COC(=O)C2CC(=O)N(Cc3ccccc3)C2)c1C (stereo unspecified)	0.964	3.55% (inactive)
COc1ccccc1C(=O)Nc1cccc(SC)c1	1.12	-11.6% (inactive)
COc1cccc(NC(=O)NC2CCCc3ccccc32)c1 (stereo unspecified)	2.74	-174% (active)

Compound	activation factor	activity change, negative = activation
O=C(NCCOc1ccccc1F)Nc1ccc(Br)cc1	1.46	-45.9% (inactive)
CC(=O)c1ccc(NC(=O)CCn2c(=O)oc3ccccc32)cc1	1.03	-3.25% (inactive)
C#CCOCCOCCOCCNc1nc(N2CCN(C(=O)CCCCCCCCCCNC(=O)[C@H]([C@@H](C)CC)n3cc(CCCCCN)nn3)CC2)nc(N2CCN(C(=O)CCCCCCCCCCNC(=O)[C@@H]([C@H](C)CC)n3cc(CCCCCN)nn3)CC2)n1	6.79	-579% (active)
Cc1ccc(C)c(N(C)C(=O)c2coc(=O)c3ccccc23)c1	0.967	3.3% (inactive)
COc1ccc(C2=NOC(Cn3nc(-c4ccccc4)cc3C(=O)NCc3cccc(Br)c3)C2)cc1 (stereo unspecified)	2.12	-112% (active)
COc1cc(/C=C(\C#N)c2nc3ccc(C)cc3[nH]2)c([N+](=O)[O-])cc1OC	0.806	19.4% (inactive)
CCOc1ccc(CCNC(=O)c2cc(-c3ccccc3)c(N3CCOCC3)s2)cc1	2.1	-110% (active)
COc1ccc(C(c2nnnn2CS(=O)(=O)c2ccc(C)cc2)N2CCN(c3ncccn3)CC2)cc1 (stereo unspecified)	0.922	7.75% (inactive)
CC(C)[C@H]1COCCS(=O)(=O)N1Cc1ccccc1-c1cccc2c1oc1ccccc12	0.927	7.3% (inactive)
CCOC(=O)c1c(-c2ccccc2)csc1NC(=O)COc1ccc2c(C)cc(=O)oc2c1	0.967	3.3% (inactive)
COc1ccc(NC(=O)N2CCCC2C(=O)Nc2ccc(C)c(Cl)c2)cc1 (stereo unspecified)	1.12	-12.4% (inactive)
COc1cccc(NC(=O)CC2COc3ccccc3O2)c1 (stereo unspecified)	1.15	-15% (inactive)
CSCC[C@H](NC(=O)C1CCN(S(=O)(=O)c2ccc(C)cc2C)CC1)c1nc2ccccc2[nH]1	2.02	-102% (active)
Cc1ccc(NC(=O)Nc2ccccc2F)cc1S(=O)(=O)N1CCOCC1	1.52	-51.6% (inactive)
CN1CC2([N+](=O)[O-])CC=C(Oc3ccccc3)C([N+](=O)[O-])(C1)C2 (stereo unspecified)	0.919	8.05% (inactive)
CCCCC(=O)Nc1ccc(NC(=O)c2cccnc2)cn1	1.06	-5.55% (inactive)
CCOC(=O)c1sc(N=NC2=C(O)CC(C)(C)CC2=O)c(C(=O)OCC)c1C	3.1	-210% (active)
O=C(Cn1cc(C(=O)c2ccco2)c2ccccc21)NCc1ccco1	0.907	9.3% (inactive)
CCOC(=O)C1CCCN(C(=O)Cc2ccc(OC)c(OC)c2)C1 (stereo unspecified)	1	-0.35% (inactive)
CCC1CCCCN1CCCNC(=O)CNC(=O)Cn1ccc2ccccc2c1=O (stereo unspecified)	0.926	7.35% (inactive)
Nc1ccccc1NC(=O)c1ccccc1	1.09	-8.9% (inactive)

Compound	activation factor	activity change, negative = activation
Cc1ccc(CNC(N)=S)cc1	1.06	-6.15% (inactive)
CCN(CC)S(=O)(=O)c1ccc2c(c1)nc(SCc1nc3ccsc3c(=O)[nH]1)n2CC	0.992	0.85% (inactive)
CNC[C@H]1Oc2ccc(NC(=O)Nc3ccc4c(c3)OCO4)cc2C(=O)N([C@H](C)CO)C[C@@H]1C	1.48	-47.9% (inactive)
COc1cc(NC(=O)c2ccc(F)cc2)c(OC)cc1Cl	0.929	7.05% (inactive)
COC(=O)CC1C(=O)NCCN1C(=O)Nc1ccccc1 (stereo unspecified)	0.938	6.25% (inactive)
O=C(Nc1ccc(Cl)cc1Cl)NC1CCN(S(=O)(=O)c2ccc(F)cc2)CC1	2.16	-116% (active)
N#Cc1c(-c2ccc(Cl)cc2)ccn2nc(CCC(=O)O)nc12	1.15	-15.3% (inactive)
CCC(C(=O)NCCC(C)C)n1ccc2cc(S(=O)(=O)N3CCCCC3)ccc21 (stereo unspecified)	2.59	-159% (active)
C#CCOCCOCCOCCNc1nc(N2CCN(C(=O)CCCCCCCCCCNC(=O)Cn3cc(CCCCCN)nn3)CC2)nc(N2CCN(C(=O)CCCCCCCCCCNC(=O)[C@H]([C@@H](C)CC)n3cc(CCCCN=C(N)N)nn3)CC2)n1	10	-904% (active)
S=C(Nc1ccc(Cl)c(Cl)c1)NC1CCCCC1	1.9	-90.1% (inactive)
CCn1ncc(CN2CCC(C(=O)Nc3cccc(-c4cccc(F)c4)c3)CC2)c1C	2.83	-183% (active)
CC1CCN(C(=O)c2ccc(NC(=O)C3CCCO3)cc2)CC1 (stereo unspecified)	1.06	-5.95% (inactive)
COc1ccc(CNc2ncnc3c2[nH]c2ccccc23)cc1	2.71	-171% (active)
CN(CC(=O)NC(c1ccccc1)c1ccccc1)Cc1nc2ccccc2c(=O)[nH]1	2.71	-171% (active)
Fc1cccc(NC(=S)NCc2ccccc2Cl)c1	1.27	-27.2% (inactive)
O=C(Nc1ccc(S(=O)(=O)N2CCCCCC2)cc1)C1CCCO1 (stereo unspecified)	0.946	5.4% (inactive)
Cc1ccc(C)c(N(C(=O)CCC(=O)Nc2cc(C)on2)C(C(=O)NC2CCCC2)c2ccco2)c1 (stereo unspecified)	0.998	0.2% (inactive)
N#CCc1ccc(NC(=O)Nc2cccc(Cl)c2)cc1	1.88	-87.6% (inactive)
CCSc1nnc(NC(=O)CCNS(=O)(=O)c2cc(Br)cnc2N)s1	0.825	17.4% (inactive)
O=[N+]([O-])c1ccc2n[nH]nc2c1	1.02	-2.4% (inactive)
FC(F)Oc1ccc(NC(=S)NCc2ccccc2)cc1Cl	1.34	-34.3% (inactive)

Compound	activation factor	activity change, negative = activation
O=S1(=O)CC(O)C(Nc2ccccc2)C1 (stereo unspecified)	0.942	5.85% (inactive)
CC(NC(=O)C1CCC1)c1ccccc1 (stereo unspecified)	1.12	-11.9% (inactive)
COc1cc2c(c(OC)c1OC)C(c1ccccc1C)CC(=O)O2 (stereo unspecified)	1.07	-6.55% (inactive)
CCn1ncc(C2=NOC(C(=O)Nc3ccc(C)cc3)C2)c1C (stereo unspecified)	1.07	-7.35% (inactive)
CCOCCCNC(=O)C(C)NS(=O)(=O)c1ccc(C)cc1 (stereo unspecified)	0.903	9.65% (inactive)
CCCCCCNC(=O)N[C@@H](C(=O)NCCC[C@H]1CN2C(=NC[C@@H]2Cc2ccccc2)N1CCc1cccc(OC)c1)C(C)C	3.11	-211% (active)
CCc1ccccc1NC1=NCC(=O)N1Cc1ccccc1	1	-0.1% (inactive)
O=C(Nc1cccc(Cl)c1)NC1CCN(C2CCCCC2)C1 (stereo unspecified)	1.85	-84.9% (inactive)
COc1ccc(C2CC(c3cccc(Cl)c3)=NN2c2ccc(S(N)(=O)=O)cc2)cc1 (stereo unspecified)	1.79	-78.7% (inactive)
O=C(c1ccc(C(=O)N2CCOCC2)nc1)N1CCOCC1	1.09	-8.9% (inactive)
CC(=O)c1cccc(NC(=O)CCNS(=O)(=O)c2cccc(C(C)=O)c2)c1	0.929	7.05% (inactive)
O=C(C[C@H]1C[C@H](C(=O)N2CCCCC2)[C@@]2(CCc3ccccc3)c3[nH]c4ccc(Cl)cc4c3CCN2C1=O)NCc1cccc(C(F)(F)F)c1	1.15	-15% (inactive)
C=CCn1c(Br)nc2c1c(=O)[nH]c(=O)n2C	0.97	2.95% (inactive)
CCN(CC)C(C(=O)Nc1ccc(C(C)C)cc1)c1ccc2c(c1)OCO2 (stereo unspecified)	1.48	-48.4% (inactive)
CSc1nc2n(n1)C(c1cccc(F)c1)C(C(=O)Nc1ccc(C)cc1C)=C(C)N2 (stereo unspecified)	0.93	6.95% (inactive)
O=C(CNC1CCCCCC1)Nc1ccccc1N1CCCCC1	1.04	-3.7% (inactive)
Cc1cc(=O)c2cc(Br)ccc2[nH]1	0.944	5.65% (inactive)
CCc1cc(Cn2nc(-c3ccccc3)cc2C(=O)NCc2cccc(Br)c2)on1	2.8	-180% (active)
O=S1(=O)c2ccccc2OC(COCc2ccccc2)CN1Cc1ccccc1 (stereo unspecified)	1.13	-13.2% (inactive)
CCC1(COC(=O)Nc2cccc(Cl)c2)COC1	1.16	-16.4% (inactive)
